Test results published in PubChem BioAssay.
The source made the active and inactive calls.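 Rule for the calls, unless noted: active = fluorescence slope after compound addition differing from the mean of all screened samples at 99.7% confidence, in either direction; inactive = the rest.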

What was measured:
[1] = inhibitors of TNFa-induced NFkB p65 translocation, primary screen, imaging, HUVEC, MLSMR starter and 10KST1 sets (AID 438;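 active = inhibition above 20% together with a positive visual image hit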;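 note: compound added about 3h40 before a 20 min TNFalpha stimulation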;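 for inhibition: signal is the nuclear over cytoplasmic p65 intensity ratio per well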); details: HUVEC TNFa-induced p65 nuclear translocation; cell count: measured here: nuclei count (cytotoxicity indicator), at 2.08 µM; inhibition: at 2 µM, stronger effect = higher value, 0% TNFa-plus-vehicle, 100% no-TNFa wells
[2] = inhibitors of mutant huntingtin aggregation, primary screen, imaging, exon1htt(103Q)mCFP cells, high-content imaging (AID 483;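 active = visual image review flags a hit and inhibition of aggregation exceeds 20%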;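 note: compound exposure lasted 3 days before fixation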;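 for nuclei count: percent of the per-plate median nuclei count of sample wells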); details: exon1htt(103Q)mCFP cell line, aggregate imaging, at 2 µM; inhibition of aggregation: stronger effect = higher value; nuclei count: measured here: cell count, toxicity
[3] = inhibitors of E-selectin induction by TNFa, primary screen, imaging, HUVEC, immunofluorescence, MLSMR starter and 10KST1 sets (AID 487;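 active = visually confirmed hit in the image check and inhibition above 20%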;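 for inhibition: signal is fraction of cell area covered by stained E-selectin grains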;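 for nuclei count: 100% = median nuclei count of all wells on the same plate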); details: HUVEC TNFalpha-induced E-selectin immunofluorescence imaging, at 2 µM; inhibition: stronger effect = higher value; nuclei count: measured here: cell number, toxicity
[4] = target: Voltage-gated potassium channel subunit beta-2 (Rattus norvegicus) (UniProt P62483); experiment: KvBeta enzyme negative modulators, primary screen, biochemical, NADPH fluorescence (AID 622;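 active = fluorescence slope higher than the sample average by over 3 SD, cut at about -0.22 in these data, passing the limit was not always enough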;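 note: slope of raw intensity against log time taken from 70 to 1610 s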); details: recombinant KvBeta, 4-cyanobenzaldehyde reduction, at 10 µM, stronger effect = higher value
[5] = target: Voltage-gated potassium channel subunit beta-2 (Rattus norvegicus) (UniProt P62483); experiment: KvBeta positive modulators, primary screen, biochemical, NADPH fluorescence (AID 623;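 active = NADPH fluorescence slope more negative than the mean of all samples by about 3 SD, 99.7% confidence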;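 note: fluorescence intensity change per second fitted from 20 to 320 s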); details: Recombinant KvBeta, NADPH fluorescence decrease slope, 10 min; at 10 µM; stronger effect = lower value
[6] = target: Alpha-2C adrenergic receptor (Homo sapiens) (UniProt P18825); experiment: modulators of alpha2C/GIRK thallium flux, primary screen, cell-based, HEK293 alpha2C/GIRK1/2 (AID 624); details: thallium flux BTC fluorescence, at 10 µM, actives lie on both sides;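 note: slope of fluorescence ratio to pre-addition baseline per second over 15 to 24 s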
[7] = inhibitors of Sendai virus-induced IRF3 signaling, primary screen, TLR/RLR signaling modifier project, cell-based, Sendai virus stimulus, luciferase, 10K MLSCN set (AID 602276;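 active = inhibition at or above 50% at 10 µM; inactive = inhibition below 50%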;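 note: firefly luciferase from ISG56 promoter only with Renilla not read in this screen; 0% = Sendai virus plus DMSO and 100% = medium plus DMSO without virus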); details: HEK293 RL24 IRF3 luciferase reporter, at 10 µM, stronger effect = higher value
[8] = inhibitors of poly I:C-induced TLR3 signaling, primary screen, cell-based, poly I:C stimulus, luciferase, 10K MLSCN set (AID 602277;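 active = inhibition of the reporter signal at or above 50%; inactive = inhibition below 50%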); details: HEK293-TLR3 RL24 IRF3 luciferase reporter, at 10 µM, stronger effect = higher value

Chain of Voltage-gated potassium channel subunit beta-2 (Rattus norvegicus) (P62483 whole entry, looked up): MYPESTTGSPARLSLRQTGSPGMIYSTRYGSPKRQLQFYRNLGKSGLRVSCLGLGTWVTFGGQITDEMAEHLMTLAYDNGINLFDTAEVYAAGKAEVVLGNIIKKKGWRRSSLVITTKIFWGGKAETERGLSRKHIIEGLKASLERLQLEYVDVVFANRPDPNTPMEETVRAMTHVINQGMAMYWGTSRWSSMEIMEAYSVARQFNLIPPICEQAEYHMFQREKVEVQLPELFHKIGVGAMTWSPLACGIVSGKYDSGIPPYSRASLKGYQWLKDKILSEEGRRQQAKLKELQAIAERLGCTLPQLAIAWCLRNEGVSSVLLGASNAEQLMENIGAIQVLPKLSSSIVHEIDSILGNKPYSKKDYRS
Chain of Alpha-2C adrenergic receptor (Homo sapiens) (P18825 whole entry, looked up): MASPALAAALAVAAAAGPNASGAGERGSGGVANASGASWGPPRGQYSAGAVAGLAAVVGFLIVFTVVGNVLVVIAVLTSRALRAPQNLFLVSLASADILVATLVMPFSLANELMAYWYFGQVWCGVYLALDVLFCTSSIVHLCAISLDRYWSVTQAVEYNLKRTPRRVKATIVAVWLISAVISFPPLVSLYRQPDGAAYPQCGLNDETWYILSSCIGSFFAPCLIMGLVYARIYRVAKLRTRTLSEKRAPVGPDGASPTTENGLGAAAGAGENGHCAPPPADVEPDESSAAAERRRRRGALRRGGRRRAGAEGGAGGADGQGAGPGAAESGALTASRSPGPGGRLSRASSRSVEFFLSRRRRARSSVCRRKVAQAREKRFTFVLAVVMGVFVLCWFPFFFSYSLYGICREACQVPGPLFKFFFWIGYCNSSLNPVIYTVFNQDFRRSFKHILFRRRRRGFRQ

Row | Compound | cell count [1] | inhibition [1] | inhibition of aggregation [2] | nuclei count [2] [%] | inhibition [3] | nuclei count [3] [%] | fluorescence slope [4] | NADPH fluorescence slope [5] | slope [6] | inhibition [7] | inhibition [8]
1 | CSC1=N/C(=C\C=C\c2cccs2)C(=O)S1 | 374 | -11.5% (inactive) | -80.1% (inactive) | 106 | 0.2% (inactive) | 115 | -0.343 (inactive) | -4.4e-05 (inactive) | 0.00431 (inactive) | 10.5% (inactive) | 28.8% (inactive)
2 | OCc1cn(-c2ccccc2)nc1-c1ccc2c(c1)OCCO2 | 438 | 4.2% (inactive) | -10.7% (inactive) | 99.4 | -84% (inactive) | 112 | -0.532 (inactive) | -4.4e-05 (inactive) | 0.00702 (inactive) | -51.8% (inactive) | -135% (inactive)
3 | CCCCN(C(=O)c1ccc(Cl)cc1)C1CC2CCC(C1)N2C (stereo not drawn) | 588 | 6.5% (inactive) | 5.4% (inactive) | 114 | -93.1% (inactive) | 116 | -0.561 (inactive) | -6.5e-05 (inactive) | 0.0056 (inactive) | -6.18% (inactive) | 35.3% (inactive)
4 | Cn1nnnc1SCC(=O)Nc1ccccc1-c1ccccc1 | 484 | -8.7% (inactive) | 14.7% (inactive) | 87.9 | -80.2% (inactive) | 114 | -0.302 (inactive) | -1.3e-05 (inactive) | 0.00645 (inactive) | 6.85% (inactive) | -4.74% (inactive)
5 | Nc1cc(-c2ccc(Br)cc2)nn1S(=O)(=O)c1ccccc1 | 807 | 6.9% (inactive) | -1% (inactive) | 93.9 | -57.9% (inactive) | 109 | -0.609 (inactive) | -1.6e-05 (inactive) | 0.00722 (inactive) | 6.44% (inactive) | 32.2% (inactive)
6 | CN1CCN(CC#CCC(O)(c2ccccc2)C2CCCC2)CC1 (stereo not drawn) | 415 | 2.2% (inactive) | -1.8% (inactive) | 99.7 | -21.3% (inactive) | 118 | -0.428 (inactive) | -4.8e-05 (inactive) | 0.00551 (inactive) | 7.06% (inactive) | 4.71% (inactive)
7 | COCCN(Cc1cc2cc3c(cc2n2nnnc12)OCO3)C(=O)c1ccccc1F | 271 | 10.7% (inactive) | -8.2% (inactive) | 96.5 | -63.4% (inactive) | 105 | -0.352 (inactive) | -3.2e-05 (inactive) | 0.00537 (inactive) | 3.47% (inactive) | 5.93% (inactive)
8 | CCCn1c(SCC(=O)Nc2ccccc2C(=O)OCC)nc2c1c(=O)n(C)c(=O)n2C | 225 | -9.1% (inactive) | -9.7% (inactive) | 95.2 | -4.8% (inactive) | 77.3 | -0.402 (inactive) | -3.8e-05 (inactive) | 0.00524 (inactive) | 4.88% (inactive) | 5.62% (inactive)
9 | NC(=O)c1ccccc1NC(=O)CCCN1C(=O)CCC1=O | 567 | -1.8% (inactive) | -7.8% (inactive) | 104 | -30.7% (inactive) | 92.1 | -0.601 (inactive) | -1.2e-05 (inactive) | 0.00648 (inactive) | 2.16% (inactive) | 13.3% (inactive)
10 | CC(=O)O[C@H]1CSC[C@H]1NC(=O)c1ccccc1 | 467 | 10.9% (inactive) | 9.1% (inactive) | 96.2 | 21.9% (inactive) | 111 | -0.509 (inactive) | -1.7e-05 (inactive) | 0.00411 (inactive) | 16.6% (inactive) | 16.9% (inactive)
11 | O=C(CSc1nnc(Cc2cc(=O)[nH]c(=O)[nH]2)n1-c1ccccc1)NCC1CCCO1 (stereo not drawn) | 398 | 1.1% (inactive) | -3.9% (inactive) | 110 | 5.7% (inactive) | 102 | -0.373 (inactive) | 3.5e-05 (inactive) | 0.00598 (inactive) | 10.3% (inactive) | 21.2% (inactive)
12 | Cc1c(C#N)c2ncnc(-c3ccccc3)c2n1-c1ccccc1 | 287 | 0.4% (inactive) | -11.3% (inactive) | 99.5 | -8.1% (inactive) | 108 | -0.448 (inactive) | -0.000103 (inactive) | 0.00601 (inactive) | 15.3% (inactive) | 34.5% (inactive)
13 | Cc1csc(NC(=O)CCn2c(=O)oc3ccccc32)n1 | 502 | -20.3% (inactive) | -30.3% (inactive) | 79.1 | -6.4% (inactive) | 90.9 | -0.323 (inactive) | -4.9e-05 (inactive) | 0.00431 (inactive) | 4.3% (inactive) | -1.46% (inactive)
14 | CCOc1cccc(C(=O)N2CCCCC2c2cccnc2)c1 (stereo not drawn) | 269 | -0.4% (inactive) | -24.6% (inactive) | 95.1 | -148% (inactive) | 101 | -0.526 (inactive) | -4.2e-05 (inactive) | 0.00421 (inactive) | 9.72% (inactive) | 19.7% (inactive)
15 | COc1ccc(C2CC(c3ccc(Cl)cc3Cl)n3nc(N)nc3N2)cc1 (stereo not drawn) | 461 | -1.8% (inactive) | -8.9% (inactive) | 66.5 | -1.4% (inactive) | 101 | -0.592 (inactive) | -5.5e-05 (inactive) | 0.00726 (inactive) | 9.25% (inactive) | 25.2% (inactive)
16 | Cc1ccc(-c2nc3ccccc3[nH]2)s1 | 362 | -13.1% (inactive) | -2.5% (inactive) | 95.2 | -72.7% (inactive) | 101 | -0.277 (inactive) | -1.4e-05 (inactive) | 0.00551 (inactive) | -45.9% (inactive) | -155% (inactive)
17 | CCCc1nnc(NC(=O)CCC(=O)N2CCN(CCOc3ccc(C)cc3)CC2)s1 | 480 | -5.6% (inactive) | -0.2% (inactive) | 89.5 | -2.3% (inactive) | 81.8 | -0.379 (inactive) | 6e-06 (inactive) | 0.0036 (inactive) | 0.418% (inactive) | 10.9% (inactive)
18 | OCCNCCCCOc1ccccc1F | 765 | -1.5% (inactive) | -2.5% (inactive) | 91.8 | 33.1% (inactive) | 91.1 | -0.387 (inactive) | 1.2e-05 (inactive) | 0.00574 (inactive) | -4.78% (inactive) | 2.08% (inactive)
19 | Cc1ccc(Cn2c(SCCN3CCCCC3)nc3c2c(=O)[nH]c(=O)n3C)cc1 | 575 | -6.4% (inactive) | 5.6% (inactive) | 71.5 | 29.9% (inactive) | 100 | -0.577 (inactive) | -2.5e-05 (inactive) | 0.00647 (inactive) | 3.78% (inactive) | 32.9% (inactive)
20 | c1ccc(OCCCn2nnc(-c3cccnc3)n2)cc1 | 340 | 0.3% (inactive) | 12.8% (inactive) | 95.2 | -79.2% (inactive) | 121 | -0.343 (inactive) | 4.3e-06 (inactive) | 0.0037 (inactive) | 2.51% (inactive) | -2.63% (inactive)
21 | COc1ccc(-c2oc3ncn(CCN4CCOCC4)c(=N)c3c2-c2ccc(OC)cc2)cc1 | 688 | -9.5% (inactive) | 17.4% (inactive) | 75.4 | -16.4% (inactive) | 98 | -0.32 (inactive) | -6.6e-05 (inactive) | 0.00302 (inactive) | 1.98% (inactive) | -0.246% (inactive)
22 | CC(C)C(NC(=O)c1ccc(S(=O)(=O)N2CCOCC2)cc1)c1nc2ccccc2[nH]1 (stereo not drawn) | 276 | 15.9% (inactive) | -10.8% (inactive) | 114 | 8.4% (inactive) | 98.7 | -0.436 (inactive) | -9.2e-05 (inactive) | 0.00591 (inactive) | 13.3% (inactive) | 26% (inactive)
23 | CC(=O)OCCNc1cc(N2CCN(C)CC2)c2noc3c2c1C(=O)c1ccccc1-3 | 746 | 1.6% (inactive) | -43.5% (inactive) | 114 | -15.4% (inactive) | 111 | -0.58 (inactive) | -2.8e-05 (inactive) | 0.00388 (inactive) | 27.6% (inactive) | 21.4% (inactive)
24 | O=C(NCCSc1c[nH]c2ccccc12)c1ccc(Br)o1 | 564 | 3.9% (inactive) | -4.5% (inactive) | 114 | -35.7% (inactive) | 113 | -0.559 (inactive) | -4.4e-05 (inactive) | 0.00687 (inactive) | 6.55% (inactive) | -6.47% (inactive)
25 | O=C(CN(C1CCCCC1)S(=O)(=O)c1ccccc1)NCc1cccnc1 | 671 | 2% (inactive) | -28.8% (inactive) | 110 | -75.7% (inactive) | 119 | -0.308 (inactive) | -3e-05 (inactive) | 0.00649 (inactive) | 5.99% (inactive) | 13.7% (inactive)
26 | Nn1c(Cc2ccccc2F)nnc1SCC(=O)N1CC(=O)Nc2ccccc21 | 324 | 20.7% (inactive) | 11.9% (inactive) | 107 | -11.5% (inactive) | 105 | -0.39 (inactive) | 6.9e-08 (inactive) | 0.00403 (inactive) | 11.5% (inactive) | 36.8% (inactive)
27 | COCCn1c(SCC(=O)N2CCc3ccccc32)nc2c(c1=O)SC(C)C2 (stereo not drawn) | 499 | -4.4% (inactive) | 13% (inactive) | 87.2 | -0.4% (inactive) | 109 | -0.45 (inactive) | -1.4e-05 (inactive) | 0.00569 (inactive) | 1.65% (inactive) | 22.3% (inactive)
28 | O=C(Nc1ccccc1)N(O)c1ccc(Cl)cc1 | 284 | -11.4% (inactive) | 38.9% (active) | 90.3 | 44.1% (inactive) | 85.6 | -0.378 (inactive) | -7.1e-05 (inactive) | 0.00373 (inactive) | -39.6% (inactive) | -78.3% (inactive)
